# Compound activity as filed in PubChem.
# In the library only some 7.5% were active in any assay of this set; here they are far more common.
# FLuc modulator = counter-screen for miR-21 project: firefly luciferase inhibitors or activators | purified FLuc, Km substrates, luminescence inhibition | Potency, µM (doses to about 57.5 µM), without a hit: top-dose activity change, negative = inhibition, actives largely listed as inhibitors | 6.9% of 360,000 active;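 also: plate controls were vehicle for no effect and reference inhibitor for full effect; nearly all actives have a fitted effect of over 55% in size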
# Target sequence (P08659 whole entry, looked up): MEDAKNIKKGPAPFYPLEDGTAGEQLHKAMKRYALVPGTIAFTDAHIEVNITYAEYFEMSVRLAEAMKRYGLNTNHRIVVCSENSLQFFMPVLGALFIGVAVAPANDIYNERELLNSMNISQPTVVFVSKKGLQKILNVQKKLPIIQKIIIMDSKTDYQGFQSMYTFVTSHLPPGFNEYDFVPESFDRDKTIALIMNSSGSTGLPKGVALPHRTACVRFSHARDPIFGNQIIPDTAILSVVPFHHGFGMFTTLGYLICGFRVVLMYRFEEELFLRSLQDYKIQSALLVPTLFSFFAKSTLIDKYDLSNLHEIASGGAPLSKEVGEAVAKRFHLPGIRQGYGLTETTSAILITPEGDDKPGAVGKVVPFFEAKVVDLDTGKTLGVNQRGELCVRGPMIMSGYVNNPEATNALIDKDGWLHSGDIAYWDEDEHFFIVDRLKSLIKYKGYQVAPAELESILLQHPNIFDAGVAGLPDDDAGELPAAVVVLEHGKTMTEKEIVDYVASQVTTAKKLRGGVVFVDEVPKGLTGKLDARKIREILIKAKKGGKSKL
#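 Biochemical qHTS of compounds, final roughly 60 µM downward over six points, against 10 nM purified firefly luciferase using Km concentrations of substrates (10 uM D-luciferin, 10 uM ATP) in Tris acetate pH 7.5 buffer; luminescence output.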
# Luc counter = counter-screen: inhibitors of Kinase-Glo firefly luciferase | Q27757 | Kinase-Glo luciferase, ATP luminescence, 8 min | Potency, µM (highest dose often 38.3 µM), for inactives: top-dose activity change, negative = inhibition, hits mostly inhibitors | 0.28% of 200,000 active; also: % is scaled to controls: 0 for no effect and ±100 for the full control effect; nearly all actives have a fitted effect of over 60% in size
#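 Inhibition of Kinase-Glo luciferase light generation was assessed at 10 uM ATP in pH 7.2 imidazole buffer, with luminescence measured after eight minutes at ambient temperature.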
# ELG1 genotoxic = inducers of genotoxicity in HEK293T ELG1-luciferase cells; HEK293T ELG1-luciferase reporter, luminescence, 16 h; 1.3% of 330,000 active; AID 504466; Potency, µM (series often up to 46 µM), inactives show top-dose activity change, positive = activation, actives largely listed as activators; also: % of control where 0% means no effect; nearly all actives have a fitted effect of over 60% in size
#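 Reporter readout depends on ELG1 protein level, which increases with genetic stress. After 16 hr compound exposure at 37 °C, luciferase activity was quantified using ONE-Glo.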
# Rab9 prom act = activators of Rab9 promoter; Potency, µM (series often up to 9.22 µM), for inactives: at the top dose activation, negative = inhibition, most hits filed as activators; 2.8% of 320,000 active; Huh7 Rab9 promoter-luciferase reporter, luminescence, 24 h; also: % of control where 0% means no effect; nearly all actives have a fitted effect of over 60% in size
#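 Stable Rab9-luc Huh7, 1500 cells/well, 2 h settle; cmpd in DMSO, 24 h, 37 °C/5% CO2; luciferase reagent 10 min RT; luminescence.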
# NPC1 prom act = activators of NPC1 promoter | Huh7 NPC1 promoter luciferase reporter, 24 h | 2.4% of 320,000 active | Potency, µM (top dose mostly 9.22 µM), for inactives: top-dose activation, actives largely listed as activators; also: % of control where 0% means no effect; nearly all actives have a fitted effect of over 60% in size
#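 Luciferase expression driven by the NPC1 promoter was measured in stably transfected Huh7 cells after a 24 h compound incubation, using a luciferase reagent and a luminescence read.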
# SMN2 splice enh = SMN2 splice variant enhancement; AID 1458; HEK293 SMN2-luciferase splicing reporter, luminescence, 30-36 h; Potency, µM (series often up to 46.1 µM), without a hit: at the top dose activity change, positive = activation, hits mostly activators; 2.8% of 210,000 active; also: % of control where 0% means no effect; nearly all actives have a fitted effect of over 55% in size
#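 qHTS luciferase splicing reporter: luminescence rises when SMN2 exon 7 is included in transfected HEK293 cells. Compound exposure lasted 30-36 h at 37C, with 4.5 mM final sodium butyrate as control, followed by a ONE-Glo read.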
# * marks the source's active call; other numbers are inactive results; ? = inconclusive; . = no result given; [ ] = remark or other dose. Calls follow the shape of the dose curve; as a rule, active = well fitted curve in the direction sought with a large enough effect; inconclusive = small, poorly fitted or top-dose-only effect, or another doubt; inactive = no such curve, though single readings can be large; an effect the other way counts as inactive or inconclusive. Potency is read from the fitted curve at half-maximal effect.
SMILES,FLuc modulator,Luc counter,ELG1 genotoxic,Rab9 prom act,NPC1 prom act,SMN2 splice enh
O=C(Nc1ccncc1)Nc1ccc(Cl)cc1,21µM*,.,14%,6%,22%,.
CC(NC(=O)CN1C(=O)COc2ccc(S(=O)(=O)N3CCCCCC3)cc21)c1ccccc1 (stereo not drawn),-1%,.,.,.,.,2%
COc1cccc(NC(=O)c2ccc3c(O)c(S(=O)(=O)c4ccccc4)c(=O)[nH]c3c2)c1,19µM*,.,0%[9.26 µM],0%,2%,.
CC(=O)N(C)c1cccc(-c2ccc3nnc(C)n3n2)c1,2%,.,5%,-6%,-5%,.
CCCC(=O)Nc1ccc2oc(-c3ccc(OC)c(Br)c3)nc2c1,?,0%,?,6.3µM*,?,15%
C=CCc1c(C)[nH]c2c(OC)cccc2c1=S,?,5%,-5%,-9%,0%,.
Cc1cccc(NC(=O)c2ccc3snnc3c2)c1C,6%,.,.,.,.,9%
O=c1cc(-c2ccccc2)oc2cc(O)c(O)c(O)c12,.,1%,?,.,.,?
COc1ccc(C(=O)NCCc2nc3ccccc3[nH]2)cc1,-7%,.,.,.,.,-4%
CCCCCCCC1Cc2ccccc2C(C(C(=O)OC)C(=O)OC)N1C(=O)OC (stereo not drawn),.,-2%,.,.,.,-6%
Cc1c(NC(=O)/C=C/c2cn(-c3ccccc3)nc2-c2ccccc2)c(=O)n(-c2ccccc2)n1C,21µM*,-6%,-10%,-1%,1%,-10%
COc1ccc(CCCO[C@@H](Cn2ccnc2)c2ccc(OC)cc2)cc1,.,1%,.,.,.,.
Cc1coc2c1c(C)cc1oc(=O)c(CC(=O)NCCCCCC(=O)O)c(C)c12,?,.,3%,-3%,-1%,.
COc1ccc(CNC(=O)c2nc(Cn3nc(C)c(Br)c3C)no2)cc1OC,1%,.,.,.,.,-14%
O=C(/C=C/c1cnc2ccccc2n1)NC12CC3CC(CC(C3)C1)C2,1.7µM*,-1%,?,3.2µM*,3.5µM*,10µM*
Cc1cccc(NC(=O)N2CCN(Cc3ccccc3)CC2)c1,17µM*,-3%,10%,20%,21%,18%
O=C(NNc1nc2ccccc2s1)Nc1ccc(F)cc1,?,.,?,3.2µM*,4µM*,.
Cc1ccc(C(=O)N2CCC(C)CC2)cc1NC(=O)c1nsc2ccccc12,-21%,.,.,.,.,.
CS(=O)(=O)c1ccc2nc(NC(=O)c3ccccc3Br)sc2c1,9.5µM*,.,?,?,2.8µM*,.
C/C(=N\OCC(=O)Nc1ccc2c(c1)OCCO2)c1ccc2c(c1)OCCO2,19µM*,.,1%,5%,2%,.
CC(C)c1ccc(NC(=O)c2cccn2-c2nnc(N3CCCCC3)s2)cc1,-15%,.,.,.,.,.
COc1ccc(NC(=O)CN(C)C(=O)C2(c3ccccc3)CCCC2)cc1,.,.,-17%,.,.,.
COC(=O)c1ccc(N=Nc2ccccc2)cc1,5.4µM*,-5%,2%,?,14%,20%
O=C(NCc1ccc(F)cc1)c1ccc2c(c1)N(Cc1ccc(F)cc1Cl)C(=O)CS2,-2%,.,.,.,.,0%
COc1cccc(OCCSc2nnc3sc4ccccc4n23)c1,19µM*,-3%,?,10%,16%,?
SMILES,FLuc modulator,Luc counter,ELG1 genotoxic,Rab9 prom act,NPC1 prom act,SMN2 splice enh
Cc1ccc(CNc2ccc3c(c2)nc(C)n3C)cc1,4.3µM*,.,2.1µM*,0.63µM*,0.56µM*,.
Nc1nnc(-c2ccccc2F)s1,?,-4%,15%,16%,9%,.
COc1ccc(/C=C/C(=O)c2ccc3c4c(cccc24)CC3)cc1,15µM*,.,0%,-4%,-1%,.
NC(N)=NS(=O)(=O)c1ccc(NC(=S)NC(=O)Cc2ccc(Cl)cc2)cc1,-4%,.,-1%,-1%,-1%,.
CCCNC(=O)c1cc(-c2ccco2)on1,17µM*,-17%,16µM*,3.5µM*,?,18µM*
O=C(C1CC1)N1CCN(c2nc3ccccc3s2)CC1,21µM*,0%,?,2.2µM*,2.8µM*,?
CCc1ccc(C(=O)N/N=C/c2cccc3ccccc23)nc1,5.4µM*,-2%,?,30%,25%,?
Cc1nc(C)c(-c2csc(Nc3cccnc3)n2)s1,12µM*,-2%,?,16%,11%,?
O=C(Nc1ccc(CN2CCOCC2)cc1)c1ccc(Br)o1,19µM*,.,?,?,3.2µM*,.
COc1ccc(NC(=O)c2sc3nc(C)cc(C)c3c2N)cc1,3.8µM*,.,?,1.3µM*,1.6µM*,.
COc1cccc(NC(=O)c2ccccc2-c2nc(-c3ccc(Cl)cc3)no2)c1,13µM*,-1%,-3%,9%,9%,-2%
COc1cccc(CNC(=O)Cc2ccc(NC(=O)C3=C(C)OCCS3)cc2)c1,1.9µM*,.,?,3.2µM*,?,.
COc1cc(C(=O)NNC(=O)c2ccc3c(c2)OCCO3)cc(OC)c1OC,.,.,1%,.,.,.
CCN1/C(=C/C=C/C=C/C=C/c2sc3ccccc3[n+]2CC)Sc2ccccc21,?,.,-10%,-40%,-37%,.
COCCNC(=S)NC(=O)c1ccc(C(C)(C)C)cc1,13µM*,-8%,?,?,24%,?
COc1cccc(NC(=O)C2CCC(CNS(=O)(=O)c3ccc4c(c3)CCCC(=O)N4)CC2)c1 (stereo not drawn),-6%,.,.,.,.,.
COc1ccc(N2CCN(C(=O)c3cc4c(-c5ccccc5F)nn(C)c4s3)CC2)cc1,-2%,.,.,.,.,-26%
COc1ccc(-c2cc(C(=O)NCC3CCCO3)on2)cc1OC (stereo not drawn),-9%,.,5%,-4%,-5%,.
CC1=Nc2ccc(C)cc2/C1=C/c1c(N)n2c(S(=O)(=O)C(C)C)nsc2nc1=O,?,0%,-3%,3%,1%,20%
Cc1ccc(-c2cc(C(=O)NCC3CCCO3)no2)cc1 (stereo not drawn),-17%[2.3 µM],0%,?,2.8µM*,2.5µM*,10µM*
CN(C)C(=O)COC(=O)/C=C/c1cn(-c2ccccc2)nc1-c1cccs1,19µM*,1%,-5%,0%,-3%,7%
Cc1cc(C)c(C)c(N=Nc2nc3ccccc3n2C)c1C,11µM*,-9%,?,19%,11%,-41%
Fc1ccc(-n2nnc(-c3ccnc4ccccc34)n2)cc1,2.1µM*,.,?,4µM*,25%,.
CC(=O)Nc1ccc(/C=N/Nc2nc3ccccc3[nH]2)cc1,12µM*,-12%,-8%,?,?,-29%
